Hits are enriched below; roughly 18% of the tested compounds scored in any of these assays.
TDP1 cell noCPT: qHTS for Inhibitors of human tyrosyl-DNA phosphodiesterase 1 (TDP1): qHTS in cells in absence of CPT. Potency, µM (highest dose often 46.2 µM), without a hit: top-dose activity change, negative = growth inhibition, actives largely listed as inhibitors. 15% of 420,000 active. AID 686978, 2013. DT40 Tdp1-/- hTDP1 cells, no CPT, ATP luminescence, 48 h; note: potency is the fitted concentration of half-maximal effect; nearly all actives have a fitted effect of over 55% in size
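DT40 Tdp1-/-;hTDP1 cells, no CPT (DMSO vehicle only), 400 cells/well; compounds pin-transferred; ≥48 hr, 37 °C; CellTiter-Glo 30 min RT dark, luminescence read.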
RORg inh: qHTS for inhibitors of ROR gamma transcriptional activity | Nuclear receptor ROR-gamma (Mus musculus), P51450 | Drosophila S2 Gal4-RORgamma UAS-luciferase reporter, 20 h | Potency, µM (doses to about 53.6 µM), inactives show at the top dose activity change, negative = inhibition, actives largely listed as inhibitors | 5.4% of 310,000 active; note: potency is the fitted concentration of half-maximal effect; nearly all actives have a fitted effect of over 60% in size
Target sequence (P51450 whole entry, looked up, the tested form may be a part): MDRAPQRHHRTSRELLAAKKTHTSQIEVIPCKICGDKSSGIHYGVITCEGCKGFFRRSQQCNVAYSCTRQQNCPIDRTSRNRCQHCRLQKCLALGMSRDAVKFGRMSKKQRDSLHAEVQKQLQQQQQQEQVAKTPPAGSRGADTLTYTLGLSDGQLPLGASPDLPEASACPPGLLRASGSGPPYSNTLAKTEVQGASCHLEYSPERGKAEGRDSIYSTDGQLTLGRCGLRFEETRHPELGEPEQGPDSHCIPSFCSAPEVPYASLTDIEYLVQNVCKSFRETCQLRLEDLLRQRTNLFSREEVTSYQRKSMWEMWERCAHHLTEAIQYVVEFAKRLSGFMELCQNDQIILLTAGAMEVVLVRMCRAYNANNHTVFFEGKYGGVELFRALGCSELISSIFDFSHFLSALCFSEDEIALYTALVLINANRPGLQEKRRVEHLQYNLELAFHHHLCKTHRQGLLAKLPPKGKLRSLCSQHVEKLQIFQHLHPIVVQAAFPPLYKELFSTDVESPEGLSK
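In this cell-based reporter format, copper sulfate (700 uM final) drives Gal4–ROR gamma fusion expression from a metallothionein promoter in Drosophila Schneider cells; compounds preincubated 1 hr, reporter read after 20 hr at ambient temperature.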
VP16 counter: VP16 counterscreen qHTS for inhibitors of ROR gamma transcriptional activity. Drosophila S2 Gal4-VP16 UAS-luciferase, luminescence, 20 h. Potency, µM (titrated, usually from 53.6 µM), inactives show at the top dose activity, negative = inhibition, usual class: inhibitors. 3.5% of 310,000 active. AID 2546, 2010;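 note: Gal4-VP16 expression switched on by copper sulfate through the metallothionein promoter; potency is the fitted concentration of half-maximal effect; nearly all actives have a fitted effect of over 50% in size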
TDP1 cell CPT: qHTS for Inhibitors of human tyrosyl-DNA phosphodiesterase 1 (TDP1): qHTS in cells in presence of CPT; AID 686979, 2013; chicken DT40 Tdp1-/-;hTDP1 cells + 20 nM CPT, ATP luminescence, 48 h; Potency, µM (top dose mostly 46.2 µM), for inactives: at the highest dose activity change, negative = growth inhibition, actives largely listed as inhibitors; 12% of 420,000 active; note: potency is the fitted concentration of half-maximal effect; nearly all actives have a fitted effect of over 55% in size
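Cell growth measured by CellTiter-Glo luminescence after a minimum 48 h, 37 C compound exposure with 20 nM CPT in Tdp1-knockout DT40 cells stably expressing hTDP1, seeded 400/well; qHTS titration format.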
LDHA block: qHTS assay for inhibitors of human lactate dehydrogenase; AID 1347041, 2019; activity change, % (values are at about 110 or 230 µM); 0.15% of 480,000 active; purified LDHA, NADH/diaphorase-resazurin fluorescence; hits give low values; in the data active = activity change below about -30%; inconclusive = mostly about -25% to -30%;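 note: plate controls were DMSO wells for no effect and wells without enzyme for full effect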
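Human LDH5 (2 nM) was incubated with 0.06 mM NADH and 0.2 mM pyruvate for 5 min at room temperature in Tris pH 7.4. Remaining NADH was coupled through diaphorase/resazurin, and resorufin fluorescence was read at 0 and 20 min.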
IL-1B inflam inh: qHTS for Inhibitors of Inflammasome Signaling: IL-1-beta AlphaLISA Primary Screen; activity change, % at 57.5 µM; 4.7% of 360,000 active; AID 743279, 2014; THP-1 LPS/ATP IL-1B secretion, AlphaLISA, 16 h; hits give low values; in the data active = activity change below about -50%; inconclusive = mostly about -30% to -49%
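THP-1 cells pretreated 1 hr with compounds (up to 57.5 uM final), then stimulated with LPS (250 ng/mL final) plus ATP (1.25 mM final); secreted IL-1B measured by AlphaLISA after 16 hr, decreased signal indicating inhibition.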
* hit, by the source's call; ? = inconclusive; nt = not tested or not shown; [ ] = dose if it differs, or a comment. Unless noted, calls come from the whole dose curve; as a rule, active = well fitted curve in the direction sought with a large enough effect; inconclusive = small, poorly fitted or top-dose-only effect, or another doubt; inactive = no such curve, though single readings can be large; an effect the other way counts as inactive or inconclusive. Unless noted, % is set by controls: 0 for no effect and ±100 for the full control effect.

SMILES	TDP1 cell noCPT	RORg inh	VP16 counter	TDP1 cell CPT	LDHA block	IL-1B inflam inh
CCC(C)[C@H]1CNCCN1CCCc1cc(OC)c(OC)c(OC)c1 (stereo partly drawn)	3.2%	nt	nt	5.7%	-3.8	11.2
Cc1cc(-c2ccc(C=O)o2)ccc1Br	nt	nt	nt	nt	1.1	nt
O=C(Cc1ccc2c(c1)CCC2)Nc1ccc(-c2nccs2)cc1	nt	nt	nt	nt	9.9	nt
Cc1ccc(-n2c(=S)[nH]c3c(oc4ccccc43)c2=O)cc1	-23.1%	89.7%	-5.2%	12.5%	-3.4	6.8
O=[N+]([O-])c1cc(Cl)cc(/C=N\Nc2ccccn2)c1O	5.17µM*	0.562µM*	1.12µM*	5.17µM*	-1.9	125.9
COc1ccc(-c2cccc(-c3nc4ccc(Cl)cn4c3NC3CCCCC3)c2)cc1	20.6µM*	nt	nt	18.4µM*	0.4	-13.1
Cc1c(C(=O)NCc2ccc3c(c2)OCO3)sc(=O)n1Cc1ccc(S(=O)(=O)N(C)C)cc1	16.4µM*	nt	nt	?	1.6	-24.9
Cn1cccc1Cc1nnc(SCC(=O)Nc2ccc(F)cc2F)n1C	nt	nt	nt	nt	-0.9	nt
O=C(Nc1ccc2oc(-c3ccccc3)cc(=O)c2c1)c1ccco1	nt	nt	nt	nt	0.2	nt
Cc1ccc(C)c(S(=O)(=O)N2CCN(C(=O)CCCc3c[nH]c4ccccc34)CC2)c1	23.1µM*	nt	nt	?	-2.6	?
N#Cc1cn(CC(=O)Nc2ccc(F)c(F)c2)c2ccccc12	nt	nt	nt	nt	-2.9	nt
COc1ccc(C(CCN2CCCC(C)C2)c2c(OC)cc(OC)c3c2OC(=O)CC3c2cc(OC)c(OC)c(OC)c2)cc1 (stereo not drawn)	?	4.7%	2.6%	16.4µM*	0.3	-9.8
CCn1ccnc1CNCc1cn(-c2cc(C)ccc2C)nc1-c1ccccc1	?	14.1µM*	-21.3%	?	-1.0	-13.4
CCCCC(CC)CNC(=O)c1ccc(Cn2c(=O)[nH]c3cc(OC)c(OC)cc3c2=O)cc1 (stereo not drawn)	?	nt	nt	?	-2.8	nt
CCC(C)[C@H]1CNCCN1CCc1cccc2ccccc12 (stereo partly drawn)	?	nt	nt	16.4µM*	-3.2	-7.4
COC(=O)Cc1ccc(NC(=S)N2CCN(C)CC2)cc1	?	?	-6.0%[10 µM]	0.9%	-9.3	-0.4
CCCN(CC1CC1)C(=O)COC(=O)c1oc2ccc(OCC)cc2c1C	6.51µM*	nt	nt	-18.1%	2.1	-3.6
COc1ccc(C(=O)Nc2ccc3c(c2)C(=O)c2ccccc2C3=O)cc1OC	?	1.6%	-8.6%	10.3µM*	-5.3	10.7
CCOC(=O)c1cc(-c2ccccc2)sc1NC(=O)C(C)C	?	?	6.3%	-29.8%	-5.8	-21.9
Nc1c(C(=O)N/N=C/c2ccc([N+](=O)[O-])cc2)cnn1-c1ccccc1	-19.2%	0.0%	2.4%	-20.3%	-7.7	17.0
COc1cc2ccccc2cc1C(=O)OCc1ccc(C#N)cc1	nt	nt	nt	nt	8.7	nt
COc1ccc(C(=O)Nc2cccc(C(=O)Nc3cc(C)ccn3)c2)cc1	20.6µM*	nt	nt	?	-3.7	-2.2
Cc1cccc(NC(=O)c2ccc(CN3CCN(Cc4ccccc4)CC3)cc2)c1	-23.5%	1.6%	-12.4%	1.4%	-4.3	59.6
O=C(NO)c1ccccc1	21.7µM*	-10.8%	1.6%	24.3µM*	nt	nt
Cn1nccc1C(=O)NC1CCCc2c1cnn2-c1ccc(C(C)(C)C)cc1 (stereo not drawn)	2.91µM*	?	2.51µM*	2.91µM*	0.7	-2.9
SMILES	TDP1 cell noCPT	RORg inh	VP16 counter	TDP1 cell CPT	LDHA block	IL-1B inflam inh
CCn1c(=S)[nH]c2sc3c(c2c1=O)CCCC3	-17.1%	0.447µM*	0.631µM*	-8.5%	-4.5	-5.5
COc1ccc(C2C=C(c3ccccc3)Nc3nc(NS(=O)(=O)c4ccc(Cl)cc4)nn32)cc1 (stereo not drawn)	16.4µM*	nt	nt	?	-8.9	nt
COc1ccc(CCN(C(=O)C(F)(F)F)C(C(=O)NC2CCCCC2)c2cccs2)cc1 (stereo not drawn)	4.61µM*	11.1%	-20.4%	7.31µM*	0.1	-7.8
CCCCn1c(=S)[nH]c2ccc(N3CCOCC3)cc2c1=O	nt	2.24µM*	7.08µM*	nt	nt	nt
CSc1nnc(-c2ccccc2NC(=O)c2cccc(S(=O)(=O)N3CCCCC3)c2)o1	nt	nt	nt	nt	-5.7	nt
O=C(Cn1nc(C(=O)O)c2ccccc2c1=O)c1ccc(C2CCCCC2)cc1	nt	nt	nt	nt	11.8	nt
O=C(O)c1ccccc1C(=O)NCCCn1ccnc1	7.4%	3.0%[1.91 µM]	1.1%	3.1%	-11.6	-3.2
Cc1nc2ccc(C(=O)OCC(=O)NC3CC3)cc2nc1C	nt	nt	nt	nt	6.5	nt
Cc1ccc2nc(-c3ccsc3)c(Nc3ccc(C(C)C)cc3)n2c1	-9.0%	nt	nt	-18.9%	-1.6	nt
N#CC1(Nc2ccccc2)CCCCC1	nt	nt	nt	nt	1.0	nt
Oc1ccc(C=NNC(=S)Nc2ccccc2)nc1	5.17µM*	nt	nt	5.17µM*	3.4	96.6
CCOc1ccc(N(CC)C(=O)c2cc3c(s2)-c2ccc(Cl)cc2SC3)cc1	?	nt	nt	11.6µM*	2.1	nt
CCOC(=O)C(NC(=O)/C=C/c1ccc(OC(C)C)c(OC)c1)C(=O)OCC	nt	nt	nt	nt	11.7	nt
CCC(C)NC(=O)c1ccc(-n2c(-c3ccccc3)cc3c2CCCC3)cc1 (stereo not drawn)	?	nt	nt	16.4µM*	-6.5	nt
CCO[C@@H]1OC(C(=O)N2CCN(Cc3ccccc3)CC2)=C[C@H](c2ccc(C(F)(F)F)cc2)[C@H]1CCCO	?	?	1.9%	?	12.2	-87.6*
CCCCNC(=O)c1nn2c(C(F)(F)F)cc(-c3ccccc3)nc2c1Br	20.6µM*	?	-0.3%	?	-7.5	-4.9
COc1ccc(NC(=S)NC(=O)c2cccnc2)cc1	-13.0%	11.2µM*	?	26.8%	-7.9	25.2
O=c1ccc2ccccc2[nH]1	nt	6.31µM*	12.6µM*	nt	nt	nt
CCOc1ccc(Br)cc1S(=O)(=O)Nc1ccc(NC(=O)c2ccccc2F)cc1	16.4µM*	?	-1.9%	?	-6.3	-8.0
